Results taken from PubChem BioAssay AID1159580 (chemical genetic matrix, 2015).
The campaign covered roughly 5,500 compounds. About 2,000 (36%) were called active. Inconclusive results (about 18%) are left out. The list shows a part of the results. Unmarked numbers belong to inactive results. Cut-off read from the data, not from the text of the source: active = normalized growth mostly below about 0.91 (no sharp cut-off); inconclusive = no clear call, values can overlap the other calls; inactive = mostly above about 0.92.

Experiment: chemical genetic growth profiling, strain panel (AID 1159580);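 note: tested at 20 µM; growth read once vehicle control cultures reached saturation at 30 °C; 1 = growth at the plate median or of vehicle wells; lower values mean less growth of the strain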
Conditions: S. cerevisiae deletion strains, growth OD
[1] = locus YAL040C, strain CLN3, active compounds read low
[2] = locus YCL061C, strain MRC1 (second series), active compounds read low
[3] = locus YDR363W, strain ESC2, active compounds read low
[4] = locus YER002W, strain NOP16, active compounds read low
[5] = locus YMR307W, strain GAS1, active compounds read low
[6] = locus YNL128W, strain TEP1, active compounds read low
[7] = locus YNL175C, strain NOP13, active compounds read low
[8] = locus YNL197C, strain WHI3, active compounds read low
[9] = locus YNL224C, strain SQS1, active compounds read low
[10] = locus YOR083W, strain WHI5 (second series), active compounds read low
[11] = locus YAR019C, strain CDC15, active compounds read low
[12] = locus YBL105C, strain PKC1, active compounds read low
[13] = locus YBR135W, strain CKS1, active compounds read low
[14] = locus YBR136W, strain MEC1, active compounds read low
[15] = locus YBR160W, strain CDC28, active compounds read low
[16] = locus YDL017W, strain CDC7, active compounds read low
[17] = locus YDL028C, strain MPS1, active compounds read low
[18] = locus YDL108W, strain KIN28, active compounds read low
[19] = locus YDL132W, strain cdc53, active compounds read low
[20] = locus YDL214C, strain PRR2, active compounds read low
[21] = locus YDR052C, strain DBF4, active compounds read low
[22] = locus YDR054C, strain cdc34, active compounds read low
[23] = locus YDR226W, strain ADK1, active compounds read low
[24] = locus YDR477W, strain SNF1, active compounds read low
[25] = locus YER123W, strain YCK3, active compounds read low
[26] = locus YER133W, strain GLC7, active compounds read low
[27] = locus YFL009W, strain cdc4, active compounds read low
[28] = locus YFL029C, strain CAK1, active compounds read low
[29] = locus YFR003C, strain YPI1, active compounds read low
[30] = locus YFR019W, strain FAB1, active compounds read low
[31] = locus YFR028C, strain CDC14, active compounds read low
[32] = locus YGR040W, strain KSS1, active compounds read low
[33] = locus YGR052W, strain FMP48, active compounds read low
[34] = locus YGR092W, strain DBF2, active compounds read low
[35] = locus YHR030C, strain SLT2, active compounds read low
[36] = locus YHR079C, strain IRE1, active compounds read low
[37] = locus YHR082C, strain KSP1, active compounds read low
[38] = locus YHR205W, strain SCH9, active compounds read low
[39] = locus YIL147C, strain SLN1, active compounds read low
[40] = locus YJL095W, strain BCK1, active compounds read low
[41] = locus YJL128C, strain PBS2, active compounds read low
[42] = locus YJL157C, strain FAR1, active compounds read low
[43] = locus YJR016C, strain ILV3, active compounds read low
[44] = locus YJR066W, strain TOR1 (second series), active compounds read low
[45] = locus YJR066W, strain TOR1, active compounds read low
[46] = locus YKL048C, strain ELM1, active compounds read low
[47] = locus YKL067W, strain YNK1, active compounds read low
[48] = locus YKL101W, strain HSL1, active compounds read low
[49] = locus YKL193C, strain SDS22, active compounds read low
[50] = locus YKL203C, strain TOR2, active compounds read low
[51] = locus YLR113W, strain HOG1, active compounds read low
[52] = locus YLR133W, strain CKI1, active compounds read low
[53] = locus YLR403W, strain SFP1, active compounds read low
[54] = locus YML070W, strain DAK1, active compounds read low
[55] = locus YMR001C, strain CDC5, active compounds read low
[56] = locus YMR205C, strain PFK2 (second series), active compounds read low
[57] = locus YMR277W, strain FCP1, active compounds read low
[58] = locus YNL006W, strain LST8, active compounds read low
[59] = locus YNL020C, strain ARK1, active compounds read low
[60] = locus YNL161W, strain CBK1, active compounds read low
[61] = locus YNL183C, strain NPR1, active compounds read low
[62] = locus YNL207W, strain RIO2, active compounds read low
[63] = locus YNL222W, strain SSU72, active compounds read low
[64] = locus YNL307C, strain MCK1 (second series), active compounds read low
[65] = locus YOL078W, strain AVO1, active compounds read low
[66] = locus YOL136C, strain PFK27, active compounds read low
[67] = locus YOR061W, strain CKA2, active compounds read low
[68] = locus YOR119C, strain RIO1, active compounds read low
[69] = locus YOR231W, strain MKK1, active compounds read low
[70] = locus YOR329C, strain SCD5, active compounds read low
[71] = locus YPL031C, strain PHO85, active compounds read low
[72] = locus YPL153C, strain RAD53, active compounds read low
[73] = locus YPL204W, strain HRR25, active compounds read low
[74] = locus YPL209C, strain IPL1, active compounds read low
[75] = locus YPL256C, strain CLN2, active compounds read low
[76] = locus YPR025C, strain CCL1, active compounds read low
[77] = locus YPR106W, strain ISR1, active compounds read low
[78] = locus YPR111W, strain DBF20, active compounds read low
[79] = strain NNK1, active compounds read low
[80] = strain TSCII, active compounds read low

For `OC[C@H]1O[C@@H](n2cnc3cncnc32)[C@H](O)[C@@H]1O`, the normalized growth [1] was 1.01, the normalized growth [2] was 1.01 and the normalized growth [3] was 1. For the same molecule, the normalized growth [4] was 1.01, the normalized growth (locus YGR078C, strain PAC10, active compounds read low) was 1.03 and the normalized growth (locus YMR263W, strain SAP30, active compounds read low) was 0.997. The normalized growth [5] was 1, the normalized growth [6] was 1.03 and the normalized growth [7] was 1.02. The normalized growth [8] was 1, the normalized growth [9] was 1.02 and the normalized growth [10] was 1.07.

`COc1ccccc1N1CCN(CCCNc2c(C)c(=O)n(C)c(=O)n2C)CC1` gave a normalized growth (locus YAL013W, strain DEP1, active compounds read low) of 1.02, a normalized growth [1] of 0.984 and a normalized growth [2] of 0.998. The normalized growth (locus YDR150W, strain NUM1, active compounds read low) was 1, the normalized growth [3] was 1.01 and the normalized growth [4] was 0.999. The normalized growth (locus YGR229C, strain SMI1, active compounds read low) was 1.04, the normalized growth (locus YJR075W, strain HOC1, active compounds read low) was 1.01 and the normalized growth [5] was 1.02. For the same molecule, the normalized growth [6] was 1, the normalized growth [7] was 0.976 and the normalized growth [8] was 0.985. The normalized growth [9] was 0.995, the normalized growth (locus YNL322C, strain KRE1, active compounds read low) was 0.987 and the normalized growth [10] was 0.978.

Work on `COc1ccccc1C(C[N+](=O)[O-])c1c(N)n(C)c(=O)n(C)c1=O` (stereo not drawn) yielded a normalized growth [11] of 0.942, a normalized growth [12] of 0.955 and a normalized growth [13] of 0.954. It also gave a normalized growth [14] of 0.945, a normalized growth [15] of 0.953 and a normalized growth [16] of 0.958. The normalized growth [17] was 0.948, the normalized growth (locus YDL101C, strain DUN1, active compounds read low) was 0.916 and the normalized growth [18] was 0.945. The normalized growth [19] was 0.953, the normalized growth [20] was 0.583 (active) and the normalized growth [21] was 0.962. The normalized growth [22] was 0.945, the normalized growth [23] was 0.954 and the normalized growth [24] was 0.555 (active). The normalized growth [25] was 0.374 (active), the normalized growth [26] was 0.602 (active) and the normalized growth [27] was 0.96. The normalized growth [28] was 0.933, the normalized growth [29] was 0.953 and the normalized growth [30] was 0.263 (active). The normalized growth [31] was 0.956, the normalized growth [32] was 0.643 (active) and the normalized growth [33] was 0.512 (active). The normalized growth [34] was 0.443 (active), the normalized growth [35] was 0.302 (active) and the normalized growth [36] was 0.401 (active). For the same molecule, the normalized growth [37] was 0.559 (active), the normalized growth [38] was 0.21 (active) and the normalized growth [39] was 0.953. For the same molecule, the normalized growth [40] was 0.33 (active), the normalized growth [41] was 0.941 and the normalized growth [42] was 0.593 (active). The normalized growth [43] was 0.962, the normalized growth [44] was 0.133 (active) and the normalized growth [45] was 0.369 (active). For the same molecule, the normalized growth [46] was 0.654 (active), the normalized growth [47] was 0.612 (active) and the normalized growth [48] was 0.621 (active). For the same molecule, the normalized growth [49] was 0.963, the normalized growth [50] was 0.61 (active) and the normalized growth [51] was 0.382 (active). For the same molecule, the normalized growth [52] was 0.616 (active), the normalized growth [53] was 0.49 (active) and the normalized growth [54] was 0.527 (active). The normalized growth [55] was 0.946, the normalized growth [56] was 0.679 (active) and the normalized growth [57] was 0.956. For the same molecule, the normalized growth [58] was 0.957, the normalized growth [59] was 0.688 (active) and the normalized growth [60] was 0.957. For the same molecule, the normalized growth [61] was 0.381 (active), the normalized growth [62] was 0.954 and the normalized growth [63] was 0.956. The normalized growth [64] was 0.151 (active), the normalized growth [65] was 0.956 and the normalized growth [66] was 0.485 (active). For the same molecule, the normalized growth [67] was 0.678, the normalized growth [68] was 0.641 (active) and the normalized growth [69] was 0.468 (active). For the same molecule, the normalized growth [70] was 0.956, the normalized growth [71] was 0.467 (active) and the normalized growth [72] was 0.546 (active). For the same molecule, the normalized growth [73] was 0.603 (active), the normalized growth [74] was 0.95 and the normalized growth [75] was 0.348 (active). The normalized growth [76] was 0.958, the normalized growth [77] was 0.961 and the normalized growth [78] was 0.966. For the same molecule, the normalized growth [79] was 0.953 and the normalized growth [80] was 0.941.

Molecule `CC1(C)C/C(=N/Nc2ccc(C(F)(F)F)cc2)c2cc(C(C)(C)C)c(O)c(O)c2O1` has a normalized growth [11] of 0.989, a normalized growth [12] of 0.978 and a normalized growth [13] of 0.977. The normalized growth [14] was 0.978, the normalized growth [15] was 0.976 and the normalized growth [16] was 0.976. The normalized growth [17] was 0.96, the normalized growth [18] was 0.976 and the normalized growth [19] was 0.977. The normalized growth [20] was 0.481 (active), the normalized growth [21] was 0.975 and the normalized growth [22] was 0.968. The normalized growth [23] was 0.988, the normalized growth [24] was 0.6 (active) and the normalized growth [25] was 0.375 (active). It also gave a normalized growth [26] of 0.896, a normalized growth [27] of 0.979 and a normalized growth [28] of 0.978. The normalized growth [29] was 0.981, the normalized growth [30] was 0.436 (active) and the normalized growth [31] was 0.98. The normalized growth [32] was 0.635 (active), the normalized growth [33] was 0.347 (active) and the normalized growth [34] was 0.214 (active). For the same molecule, the normalized growth [35] was 0.246 (active), the normalized growth [36] was 0.29 (active) and the normalized growth [37] was 0.314 (active). The normalized growth [38] was 0.0779 (active), the normalized growth [39] was 0.975 and the normalized growth [40] was 0.283 (active). For the same molecule, the normalized growth [41] was 0.129 (active), the normalized growth [42] was 0.896 and the normalized growth [43] was 0.991. The normalized growth [44] was 0.355 (active), the normalized growth [45] was 0.36 (active) and the normalized growth [46] was 0.275 (active). For the same molecule, the normalized growth [47] was 0.532 (active), the normalized growth [48] was 0.204 (active) and the normalized growth [49] was 0.973. For the same molecule, the normalized growth [50] was 0.731, the normalized growth [51] was 0.199 (active) and the normalized growth [52] was 0.419 (active). The normalized growth [53] was 0.865, the normalized growth [54] was 0.426 (active) and the normalized growth [55] was 0.98. For the same molecule, the normalized growth [56] was 0.364 (active), the normalized growth [57] was 0.977 and the normalized growth [58] was 0.975. The normalized growth [59] was 0.375 (active), the normalized growth [60] was 0.976 and the normalized growth [61] was 0.302 (active). The normalized growth [62] was 0.976, the normalized growth [63] was 0.995 and the normalized growth [64] was 0.116 (active). For the same molecule, the normalized growth [65] was 0.975, the normalized growth [66] was 0.427 (active) and the normalized growth [67] was 0.243 (active). The normalized growth [68] was 0.534 (active), the normalized growth [69] was 0.277 (active) and the normalized growth [70] was 0.983. The normalized growth [71] was 0.576 (active), the normalized growth [72] was 0.436 (active) and the normalized growth [73] was 0.535 (active). For the same molecule, the normalized growth [74] was 0.983, the normalized growth [75] was 0.243 (active) and the normalized growth [76] was 0.981. For the same molecule, the normalized growth [77] was 0.421 (active), the normalized growth [78] was 0.319 (active) and the normalized growth [79] was 0.434 (active). For the same molecule, the normalized growth [80] was 0.986.
